These entries were drawn from the full list.
aSyn 5UTR act – Activators working through SNCA 5'UTR binding (MLPCN) | alpha-synuclein 5'UTR reporter, activators screen | activity score, % (tested at 7.5 µM), hits read low | hit rate 7.1% among 300,000 | AID 1814; in the data active = activity score below about -60%
Numbers without * were called inactive.

SMILES	aSyn 5UTR act
O=C(/C=C/c1ccccc1)NCCC1=CCCCC1	-194*
CSc1cccc(NC(=O)c2sc3nc4n(c(=O)c3c2C)CCC4)c1	-131*
CCN(CC)c1ccc(/C=N/NC(=O)c2ccccn2)cc1	-125*
C/C(=N/Nc1ccnc2cc(Cl)ccc12)c1ccc(O)cc1	-118*
CC(C#Cc1ccc2c(c1)COc1c3ccccc3nn1-2)OC(C)(C)C (stereo unspecified)	-114*
CN(Cc1cccs1)C(=O)Cc1csc(-c2ccccc2)n1	-116*
COc1cccc(/C=N/Nc2nn3cnnc3c3ccccc23)c1	-62*
O=C1CC(c2ccc3c(c2)OCCO3)Oc2ccccc21 (stereo unspecified)	-209*
COc1ccccc1NS(=O)(=O)c1cccc(C(=O)NC2CCN(Cc3ccccc3)CC2)c1	83
Cc1ccc(OCC(=O)Nc2ccc3c(c2)OCO3)c(C)c1	-175*
O=C(c1ccc2oc(CCCc3ccccc3)nc2c1)N1CCCC(CCCO)C1 (stereo unspecified)	-65*
O=C(Nc1ccc(CN2CCCCC2)cc1)Nc1ccccc1Cl	-90*
C=C(CC)C(=O)c1ccc(OCC(=O)O)c(Cl)c1Cl	-67*
Cc1cccc(-c2cnn(-c3ccccc3)c2N)c1	-129*
COc1ccc(-c2cc3nc4c(c(=O)n3[nH]2)CCC4)cc1	-158*
COCCn1ccc2c(OCC(=O)Nc3cc(OC)ccc3OC)cccc2c1=O	-62*
CCc1ccc(C(=O)CSc2ncn[nH]2)cc1	-115*
CCOc1ccc(Nc2nc(-c3cccnc3)cs2)cc1	-223*
O=C(Nc1cccc(O)c1)c1cnn2cccnc12	-110*
O=C(/C=C/Nc1ccc([N+](=O)[O-])cc1Br)c1cccc2ccccc12	-163*
CCc1ccc(NC(=O)c2n[nH]c(=O)c3ccccc23)cc1	-84*
O=C1c2ccccc2NC(c2ccc(O)cc2)N1/N=C/c1ccc(O)cc1 (stereo unspecified)	-122*
CC(=O)Nc1ccc(-c2csc(NCc3ccco3)n2)cc1	-138*
Cc1ccc(NC(=O)c2ccc3c(c2)OCCO3)cc1C	74
O=C(Nc1nc2ccc(F)cc2s1)C1CCN(S(=O)(=O)c2cc([N+](=O)[O-])ccc2Cl)CC1	-197*
SMILES	aSyn 5UTR act
Cc1occc1C(=O)N/N=C/c1c[nH]c2ccccc12	-135*
CC(C)(C)NC(=O)Nc1ccc2nccnc2c1	-96*
O=C(Nc1ccc(N2CCCCC2)cc1)c1cccnc1Cl	-128*
Cc1ccc(NC(=O)c2ccccc2)cc1	-164*
CSC1CCCCC1(O)CSc1nc2c(cc1C#N)CCCC2 (stereo unspecified)	56
Cc1ccc(O)c(C(=O)c2cnn(-c3ccccc3)c2)c1	-68*
CCOc1nc(C)ccc1-c1noc(-c2cccnc2)n1	-85*
O=C(Nc1cccs1)Nc1ccc(Br)cc1F	-185*
COc1ccccc1-c1cc(C(=O)Nc2ccccc2SC)no1	-96*
O=C(/C=C/c1ccc(O)c(O)c1)NC(=O)c1ccccc1O	-145*
CS(=O)(=O)N1N=C(c2ccc3nccnc3c2)CC1c1ccccc1 (stereo unspecified)	-79*
O=C(Nc1sc2c(c1C(=O)O)CCCCC2)c1cccs1	-80*
CC(=O)c1ccc(N/C=C\C(=O)c2ccc(C)cc2)cc1	-211*
Cc1cc(NC(=O)c2cc(C(C)C)on2)no1	-140*
NC(=O)COC(=O)c1ccccc1Nc1ccc(SC(F)F)cc1	-82*
CCOC(=O)c1csc(NC(=O)c2cc3ccccc3o2)n1	-125*
Cc1ccccc1C(=O)Nc1ccc(Br)cn1	-77*
CN(C)c1ccc(/C=N/NC(=O)c2ccc3c(c2)OCO3)cc1	-104*
COc1cc2c(cc1NC(=O)c1cccnc1)oc1ccccc12	-155*
CCc1ccc(NC(=O)COc2ccc(F)cc2C(=O)c2cnn(-c3ccccc3)c2)cc1	-130*
O=C(NC(=S)Nc1ccc(Cl)cn1)C12CC3CC(CC(C3)C1)C2	-162*
O=C(Nc1nnc(-c2ccc3c(c2)CCCC3)o1)C1CCCCC1	-84*
O=C(NC1CCCc2ccccc21)c1n[nH]c(=O)c2ccccc12 (stereo unspecified)	88
CCCC(=O)Nc1ccc(-c2cn3cccnc3n2)cc1	-85*
O=C(Cc1c[nH]c2ccccc12)NCc1cccs1	-63*
C(#Cc1ccc2c(c1)COc1c3ccccc3nn1-2)c1ccccc1	-208*
CCCc1ccc(Oc2cc(C)nc(N3CCOCC3)n2)cc1	-63*
c1ccc(CCNc2ncnc3c2cnn3-c2ccccc2)cc1	-149*
CC(=O)c1ccc(NC(=S)NC(=O)/C=C/c2ccco2)cc1	-101*
